Source: PubChem (Broad Institute)
aSyn 5UTR act = Activators via SNCA 5'UTR binding, MLPCN; alpha-synuclein 5'UTR reporter, activators screen; activity score, % (tested at 7.5 µM), hits read low; 300,000 compounds, 7.1% hits; AID 1814; in the data active = activity score below about -60%
Numbers stand for hits; - = inactive. Only a sample is shown.

SMILES | aSyn 5UTR act
Cc1cc(C(=O)O/N=C(\N)c2ccncc2)ccc1[N+](=O)[O-] | -124
O=C(C[n+]1cc(-c2ccc(F)cc2)n2c1CCC2)Nc1nc(-c2ccc(F)cc2)cs1 | -63
CCCC(=O)Nc1nnc(/C=C/c2ccc(OC)cc2)s1 | -107
Brc1ccc(C2C3=C(Nc4ncnn42)c2ccccc2OC3c2ccncc2)cc1 (stereo not drawn) | -
CCC(=O)c1ccc(OCc2ccc(C(=O)OC)cc2)cc1 | -73.0
O=C(Nc1nccs1)c1ccc2ccccc2c1 | -114.2
O=C(Nc1ccc(NC(=O)c2ccccc2)nc1)c1ccncc1 | -81
O=C(N/N=C/c1ccc2c(c1)OCO2)c1cccc(NC(=O)c2ccccc2Cl)c1 | -157.9
COc1ccc(-n2c(=S)[nH]c3cc(C(=O)Nc4ccc(C)c(F)c4)ccc3c2=O)c(OC)c1 | -73
FC(F)Oc1ccc(NC(=S)NC2CCCCCCC2)cc1 | -93.1
CCc1ccc(C(=O)N/N=C(\C)c2ccncc2)s1 | -93
COc1ccc(/C(C#N)=C/c2ccccn2)cc1 | -172
O=C(Nc1ccc([N+](=O)[O-])cc1)c1cc(Cl)sc1Cl | -75.7
CCC(=O)c1ccc(OCc2ccc(C(=O)OC)cc2)c(OC)c1 | -75
COc1ccccc1/C=N/Nc1nccnc1Cl | -98
O=C(CSc1nccn1-c1ncc(C(F)(F)F)cc1Cl)c1ccc(Cl)cc1 | -127
Cc1ccc(Cn2nc(-c3ccccc3)nc2-c2ccccc2)cc1 | -154.4
COc1cc(/C=C/c2noc(-c3ccccc3O)n2)cc(OC)c1OC | -145.6
COCC(=O)Nc1c(C(=O)Nc2ccc3c(c2)OCO3)oc2ccccc12 | -117
O=C(CSc1ccc2ccccc2c1Br)Nc1cccc(S(=O)(=O)NC2=NCCCCC2)c1 | -
CCOC(=O)/C(C#N)=C1/C=CN(c2ccc(C)cc2)C=N1 | -97
Cc1cccc(N2CSC3=C(C#N)C(c4ccc(C)o4)CC(=O)N3C2)c1 (stereo not drawn) | -85.5
Cc1nc2cc3ccccc3cc2c(=O)[nH]1 | -112.3
O=C1NC(=Nc2ccccc2)S/C1=C/c1cccs1 | -117
COc1cccc(-c2ncc3ccccn23)c1 | -124
SMILES | aSyn 5UTR act
CN(C)CCSc1nnc(-c2ccccc2)o1 | -71
Cc1cc(N2CCOCC2)ccc1/C=C1\SC(=O)N(C(C)C)C1=O | -114.6
O=C(NCC1CC1)c1ccc2c3n(nc2c1)-c1ccc(Cl)cc1CO3 | -166
Cc1ccc(NC(=O)c2c(Cl)nc3ccccn23)cc1 | -153.3
Cc1ccc(/C=N/n2cnc3sc(-c4ccccc4)cc3c2=O)o1 | -109
Brc1ccccc1-c1nnc(-c2cccnc2)o1 | -106.5
CCOc1ccccc1-n1nnnc1SCc1nc2ccccc2s1 | -233.5
COc1cc(CNCCc2ccc(S(N)(=O)=O)cc2)ccc1OCc1ccc(Cl)cc1 | -64.2
C/C(=N/NC(=O)c1ccccc1)c1ccc(NC(=O)C(F)(F)F)cc1 | -69
COc1ccc(NC(=O)c2ccc(Br)o2)cc1 | -159.5
O=c1c2ccccc2nnn1CSc1nnc(-c2ccco2)o1 | -131
COc1ccccc1NC(=O)N(Cc1ccco1)Cc1cc2ccc(C)c(C)c2[nH]c1=O | -
COc1ccc2oc(C(=O)OCC(=O)NCCN3C(=O)CSC3=O)c(C)c2c1 | -71
COc1ccc(Cc2nc3ccc(C(=O)NCCCSC)cc3o2)cc1OC | -99.3
O=c1c(-c2ccc([N+](=O)[O-])cc2)coc2c(O)c(O)ccc12 | -90.9
Cc1ccc(S(=O)(=O)/N=C(/NNC(=O)c2cccc(Cl)c2)c2ccccc2)cc1 | -101
COc1ccccc1-c1noc(-c2ccncc2)n1 | -74
O=C(NCCc1c[nH]c2ccccc12)c1cnc2sccn2c1=O | -152
Cc1c(/C=C/C(=O)c2cccs2)cnn1C | -125.0
CC1(C)CC(=O)c2sc(NS(=O)(=O)Cc3ccccc3)nc2C1 | -63
CC(=O)Oc1ccc(-c2cc3ccccc3oc2=O)cc1 | -135
COc1cccc(/C=N/Nc2nccnc2Cl)c1O | -
COc1cccc(NC(=S)Nc2cc(C(=O)O)ccc2N2CC3CC(C2)c2cccc(=O)n2C3)c1 (stereo not drawn) | -94.8
COc1cc2sc(NC(=O)c3ccco3)nc2cc1Cl | -189
CCN(CC)c1ccc(C2=NNC(=O)CC2C)cc1[N+](=O)[O-] (stereo not drawn) | -
SMILES | aSyn 5UTR act
CCOc1ccc(-c2n[nH]c(C(=O)NN)c2C)cc1 | -72.8
O=C(Nc1cccc(O)c1)c1ccc(C(F)(F)F)cc1 | -166
Cc1nn2c(=O)c(NC(=O)c3ccc(Cl)cc3)cnc2s1 | -65.6
S=C(Nc1ccc(Br)cc1)NC1CCCC1 | -124
N#C/C(=C\c1cccs1)C(=O)Nc1nccs1 | -75
O=C(Nc1cccc(Cl)c1)Nc1cccc(Cl)c1 | -137
C[C@H]1Oc2ccccc2C(=O)C1C(=O)c1ccccc1 (stereo partly drawn) | -100
Cc1cc(C(=O)N/N=C/c2cc(Cl)cc([N+](=O)[O-])c2O)c2ccccc2n1 | -63.0
CN(C(=O)C1CCOC1)c1nnc(-c2ccccn2)s1 (stereo not drawn) | -66.8
Cc1ccsc1/C=N/N=C/c1sccc1C | -181.2
Nc1cc(C(F)(F)F)ccc1OCC1CCCO1 (stereo not drawn) | -91
Cc1ccc(C(=O)OCC(=O)NCc2cccs2)c(C)c1 | -75
COc1cccc(N/C=C/C(=O)c2ccc(OC)c(OC)c2)c1 | -97
CCSc1ccc(NC(=O)c2cccnc2)cc1 | -66
CN(C)C(=O)CCCc1nc(-c2ccc(Cl)cc2)no1 | -111
CSc1ccc(CNc2ccc(C)c(C)c2)cc1 | -139
Nc1nc(-c2ccccn2)nc(N)c1Cc1ccccc1F | -246
CC(=O)c1cccc(NC(=O)c2ccc3c(c2)CCCC3)c1 | -132
